# Hits are enriched below; roughly 4.8% of the tested compounds scored in any of these assays.
# Mot1-301 SUMO = inhibitors of SUMOylation pathway: yeast Mot1-301 growth rescue | actives 1% (n = 320,000) | growth rescue, % at 18.8 µM | S. cerevisiae Mot1-301 growth rescue, ATP luminescence, 38.5C; percent above DMSO median, 100 means doubled | AID 2716;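 active = every valid replicate shows activation above 250% relative to neutral control wells; inactive = the rest, any valid replicate at or below 250%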;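 also: OY570 slx delta 5 strain wells were the positive control but not used for scaling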
# HIF act = HIF pathway transcriptional activation. U2OS HRE-luciferase reporter, luminescence; normalized: DMSO 0%, desferrioxamine 100%. activation, % at 7.5 µM (by protocol). actives 0.32% (n = 300,000). AID 1910;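 active = mean activation of at least 10% of the iron chelator positive control signal, with at least half of replicates also reaching 10%; inconclusive = mean and replicate majority disagree about reaching 10%; inactive = mean and most replicates under 10%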
# AI-2 QS modul = Vibrio harveyi AI-2 quorum sensing modulation | Vibrio harveyi JMH597 AI-2 luminescence/OD600 ratio, 9 h; active compounds read low; strain lacks LuxN and CqsS sensors; 0 = neutral-control median | activity change, % at 7.5 µM | AID 2094 | actives 0.4% (n = 300,000); in the data active = activity change below about -75%, passing the limit was not always enough; inconclusive = no clear call, values can overlap the other calls;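 also: luminescence divided by OD600 gain over 9 h not by final OD600 alone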
# ALR H2O2 inh = blocks human ALR sulfhydryl oxidase activity. inhibition, % (test concentration not listed). AID 485317. P55789. actives 3.8% (n = 290,000). purified ALR, DTT oxidation, H2O2 HRP-luminol luminescence;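 active = mean replicate inhibition above about 79%, with every replicate also reaching it, limit read from the data; inconclusive = only one of the two criteria met; inactive = mean below limit and not every replicate reaching it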
# Target sequence (P55789 whole entry, looked up): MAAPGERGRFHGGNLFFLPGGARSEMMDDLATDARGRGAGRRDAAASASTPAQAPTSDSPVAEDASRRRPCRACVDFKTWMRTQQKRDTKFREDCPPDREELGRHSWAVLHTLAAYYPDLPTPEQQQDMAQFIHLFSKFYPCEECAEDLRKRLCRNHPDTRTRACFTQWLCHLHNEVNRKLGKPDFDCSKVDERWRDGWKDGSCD
# Numbers without * were called inactive; ? = inconclusive; / = no result shown; + = active, no number.
SMILES,Mot1-301 SUMO,HIF act,AI-2 QS modul,ALR H2O2 inh
Cc1ccc(-c2nc(CS(=O)CC(=O)NCCCN3CCN(Cc4ccccc4)CC3)c(C)o2)cc1 (stereo unspecified),2.6,0.3,2.2,98.8*
COc1ccc(OC)c(S(=O)(=O)Nc2ccc3[nH]c(=O)[nH]c3c2)c1,-6.8,0.0,18.1,-19.9
Cc1ccnc(NC(=O)CCC(=O)N(CC(=O)NC(C)(C)C)c2ccc3c(c2)OCO3)c1,0.2,-0.2,4.6,-2.9
Cc1cc(Sc2nc(N)ncc2[N+](=O)[O-])ncn1,-14.4,0.7,-22.2,98.3*
CNC(=S)N/N=C/c1ccc(N(C)C)cc1,-18.1,1.4,0.3,99.4*
CCc1ccc(CN(C(=O)c2ccco2)C2CCS(=O)(=O)C2)cc1 (stereo unspecified),112.6,0.6,-1.8,-0.5
Nc1ccccc1-n1cccc1,315.2*,-0.1,12.3,-21.5
CC(C)(c1cc(Br)c(O)c(Br)c1)c1cc(Br)c(O)c(Br)c1,-16.7,/,/,52.5
COc1ccc(S(=O)(=O)n2nc(OC(=O)c3ccccc3)cc2N)cc1,-17.0,0.0,-2.6,/
O=C(CSCC(=O)Nc1nccs1)Nc1ccccc1,-12.8,0.3,0.1,98.9*
Cn1nccc1C(=O)N1CCN(c2ncccn2)CC1,336.0*,-0.1,6.5,-2.3
O=C(NCc1ccccc1)C1CC(=O)N(C2CCCCC2)C1 (stereo unspecified),317.7*,0.2,14.1,-0.5
COc1ccc(NS(=O)(=O)c2ccc3c(c2)NC(=O)CO3)cc1,16.1,-0.6,-80.6*,3.2
COc1ccc(S(=O)(=O)NCCc2cn3nc(C)c(C)nc3n2)cc1C,-4.7,-0.2,4.4,-1.2
CC(Oc1ccccc1Cl)C(=O)N(Cc1cccs1)C1CCS(=O)(=O)C1 (stereo unspecified),-14.7,-0.1,13.6,-2.7
O=C(N/N=C/c1cc2cc3c(cc2nc1Cl)OCO3)c1ccncc1,-0.5,345.2*,27.0,-3.4
CC(C)c1ccc(NC2CCCN(C(=O)CSc3nncn3C)C2)cc1 (stereo unspecified),4.4,-0.4,0.4,90.8*
COc1cc(NC(=O)c2ccccc2)c(C)cc1NC(=O)CC(CC(=O)O)c1ccccc1 (stereo unspecified),-6.0,0.1,-4.5,/
O=C(NCc1ccccc1)/C(=C\c1ccc(O)cc1)NC(=O)c1ccco1,-9.8,0.1,9.5,97.5*
O=C(CSc1n[nH]c(=O)n1C1CC1)Nc1ccc(F)c(Cl)c1,-6.2,/,/,-2.3
COc1ccc(NC(=O)C(C)Sc2ccccc2)cc1 (stereo unspecified),2.5,1.2,13.5,-6.3
O=C(Nc1nccs1)C1CC=CCC1 (stereo unspecified),0.0,1.8,16.7,1.1
Cc1sc2cc3c(c(C(=O)c4ccccc4)[n+]2c1C)-c1cccc2cccc-3c12,-19.8,11.0*,39.7,-46.9
CC1CC(C)CN(C(=O)CCCNC(=O)c2ccc(Cl)cc2)C1 (stereo unspecified),8.0,0.2,5.7,-10.0
Cc1nnc(SCC(=O)Nc2ccc3c(c2)OCO3)[nH]c1=O,-9.7,-0.1,6.9,36.2
SMILES,Mot1-301 SUMO,HIF act,AI-2 QS modul,ALR H2O2 inh
COc1ccccc1N(CC(=O)NC1CCCCC1)S(C)(=O)=O,6.4,93.6*,20.5,4.4
Cc1cc(C)cc(N(CC(=O)N2CCN(Cc3ccccc3)CC2)S(=O)(=O)c2c(C)noc2C)c1,303.3,/,39.4,95.9*
O=C(O)CCc1nnc(SCC(=O)Nc2cccc(C(F)(F)F)c2)[nH]c1=O,7.6,-0.1,16.1,99.1*
CC(C)NC(=S)N/N=C/c1c[nH]c2ccccc12,1.7,2.0,25.0,74.3
Cc1ccc(C)c(NC(=O)CSc2sc3c(O)cc(=O)[nH]c3c2C#N)c1,-4.1,0.0,26.1,?
CNC(=S)NNC(=O)c1sc2cc(C(F)(F)F)cnc2c1-c1ccccn1,11.1,0.5,8.5,-4.5
COc1cc(/C=N/NC(=O)c2ccc(COc3cc(C)ccc3C(C)C)cc2)cc(OC)c1O,125.1,-1.4,25.4,/
Cn1cnnc1SCCNS(=O)(=O)c1cccc([N+](=O)[O-])c1,-18.3,-2.0,16.1,-6.9
COc1cc(/C=N\NC(=O)CNC(=O)C2COc3ccccc3O2)ccc1O (stereo unspecified),2.6,-0.5,4.8,98.2*
Cc1ccc(-c2nc(CS(=O)CC(=O)NCc3ccccc3)c(C)o2)cc1 (stereo unspecified),-5.4,-0.1,44.6,98.1*
C[C@]12c3[nH]c4ccccc4c3CCN1C(=O)C(CC(=O)NCCCn1ccnc1)C[C@@H]2C(=O)N1CCOCC1 (stereo partly specified),-5.7,/,/,1.2
Cc1cc(=O)[nH]c(SCC(=O)N2C(C)CCCC2C)n1 (stereo unspecified),-1.3,-0.7,9.0,-0.2
O=S1(=O)CCOCCCN1Cc1ccccc1,8.7,-1.2,21.7,/
CC(=O)Nc1ccc(NC2CCCCC2NS(=O)(=O)c2ccc(Cl)cc2)cc1 (stereo unspecified),11.9,-0.7,-2.5,99.0*
O=C(N/N=C/c1ccc(O)cc1)c1cncc(Br)c1,20.6,-0.5,17.3,99.5*
COCCn1c(SCC(=O)Nc2cccc(F)c2)nc2c(c1=O)SCC2,106.5,0.1,15.3,99.3*
COc1cc(/C=N/Nc2ccc(C(F)(F)F)cn2)ccc1O,+,2.9,17.2,99.5*
COc1ccc(-n2c(C)n[nH]c2=O)cc1OC,347.3*,-0.7,17.5,/
O=C(N/N=C/c1ccccc1O)c1cccc(C(F)(F)F)c1,6.9,40.6*,-19.8,-5.8
NS(=O)(=O)c1ccc(Sc2ccc3ccccc3c2)nc1,4.3,-0.3,46.5,99.0*
COc1ccccc1C(=O)NCCC(=O)NCc1ccccn1,-0.1,/,/,0.4
c1ccc(NCc2ccccn2)cc1,-8.6,1.4,-4.7,1.6
CCOc1cc(/C=C2\SC(=S)N(NC(=O)c3cccnc3)C2=O)ccc1O,22.1,-0.6,19.1,98.9*
Nc1nc(C2CC2)c(Sc2sc(N)nc2C2CC2)s1,-5.4,0.0,9.8,99.0*
CCc1cc(SC#N)cc(C)c1NC(=O)CCl,69.6,1.7,-41.8,98.4*
SMILES,Mot1-301 SUMO,HIF act,AI-2 QS modul,ALR H2O2 inh
O=C(NCCCn1ccnc1)C1CCN(S(=O)(=O)c2cc([N+](=O)[O-])ccc2Cl)CC1,3.8,/,/,-24.1
COc1cccc(CN(C)C(=O)CSc2nc3ccccc3[nH]2)c1OC,82.1,-0.5,/,6.9
Cc1onc(-c2c(Cl)cccc2Cl)c1C(=O)NNc1ccccc1,317.6*,-0.1,13.0,-4.8
Cn1cc(Br)c(C(=O)Nc2c(F)c(F)c(F)c(F)c2F)n1,2.7,-0.1,8.2,-5.5
O=C(NCc1ccccc1Cl)C1CCN(C(=O)c2ccco2)CC1,15.0,-0.1,0.6,1.1
COc1ccc(NC(=O)C2CCCN(C(=O)Nc3ccc(OC)cc3)C2)cc1 (stereo unspecified),25.2,0.0,33.0,-3.9
Cc1ccc2c(c1)CCCN2S(=O)(=O)c1cccc(C(=O)Nc2ccccc2C(=O)O)c1,-9.3,0.4,28.0,98.1*
N=C1/C(=C\c2ccc(SCc3ccccc3)o2)C(=O)N=C2SC(CC(=O)N3CCOCC3)=NN12,-2.3,0.3,42.8,98.3*

# Compound activity: PubChem, Broad Institute
